Assay results: PubChem BioAssay (Tox21)
Inconclusive results are not listed. Active and inactive are the calls of the source. Calls come from the whole dose curve; as a rule, active = well fitted activation curve with a large enough effect in the repeat runs; inconclusive = weak or mixed curves; inactive = no such curve, though single readings can be large or run the other way.

Experiment: qHTS assay for small molecules that induce genotoxicity in human embryonic kidney cells expressing luciferase-tagged ATAD5 (AID 651632); note: nearly all actives have a fitted effect of over 15% in size
Settings: HEK293T ATAD5-luciferase induction, 16 h; series mostly up to 83.3 µM; activation: at the top concentration
Excerpt: U.S. Tox21 Program National Center for Advancing Translational Sciences [NCATS] NIH Chemical Genomics Center [NCGC] U.S. Environmental Protection Agency [EPA] National Institutes of Environmental Health Sciences [NIEHS] National Toxicology Program [NTP] U.S. Food and Drug Administration [FDA] Tox21 Assay Overview: As cancer cells divide rapidly and during every cell division they need to duplicate their genome by DNA replication. The failure to do so results in the cancer cell death. Based on this concept, many chemotherapeutic agents were developed but have limitations such as low efficacy and severe side effects etc. A new cell based assay was developed to find the compounds that effectively block DNA replication either by directly damaging DNA or by inhibiting other cellular mechanisms. Enhanced Level of Genome Instability Gene 1 (ELG1; human ATAD5) protein levels increase in response to various types of DNA damage. Using a luciferase reporter-gene tagged with ATAD5, a cell-based assay [developed by Kyungjae Myung, NHGRI, NIH] was used to measure the induction of ATAD5 in human embryonic kidney cells (HEK293T). So, increase in luciferase activity can be used to identify the compounds that cause genetic stress.
Tox21 Assay Protocol Summary: For genotoxicity screening, 2,000 cells in 5 uL/well were dispensed into white, solid-bottom 1536-well plates using a Multidrop Combi (Thermo Scientific) dispenser. Following transfer of 23 nL compound or DMSO vehicle by a pin tool, the plates were incubated 16 hr at 37C and 5% CO2. 5 ul Amplite (AAT Bioquest, Inc.) was then added to each plate and following 30 min incubation at room temperature, luciferase activity was quantified on a ViewLux CCD-based plate reader.
% is set by controls: 0 for no effect and ±100 for the full control effect.

SMILES | activation
CCCCOC(=O)CCCCC(=O)OCCCC | 1.36% (inactive)
CC(O)Cn1cnc2c1c(=O)n(C)c(=O)n2C (stereo not given) | -3.88% [at 39.1 µM] (inactive)
CCCCCCCCCCCCCCCC(=O)OCC | 2.06% (inactive)
BrC(Br)C(Br)Br | -1.08% (inactive)
O=C(Nc1ccc(C(=O)O)c(O)c1)c1ccccc1 | -0.359% (inactive)
CC1CCCC(=O)C1=O (stereo not given) | 0.251% (inactive)
CNC1CCCN(c2c(F)cc3c(=O)c(C(=O)O)cn(C4CC4)c3c2OC)C1 (stereo not given) | -1.47% (inactive)
COc1cc(S(=O)(=O)Nc2ccccc2)c(OC)cc1N | 0.831% (inactive)
Cc1cn([C@H]2C[C@H](F)[C@@H](CO)O2)c(=O)[nH]c1=O | 1.24% (inactive)
CC(=O)OCC(=O)[C@@]1(OC(C)=O)[C@@H](C)C[C@H]2[C@@H]3C[C@H](F)C4=CC(=O)C=C[C@]4(C)[C@@]3(F)[C@@H](O)C[C@@]21C | 3.23% (inactive)
O=C(O)CN1C(=O)c2cccc3cccc(c23)C1=O | 1.84% (inactive)
CCN(CC)CCOC(=O)C(c1ccccc1)c1ccccc1 | -2.2% (inactive)
CC(C)(C)C(O)/C=C/c1ccc2c(c1)OCO2 (stereo not given) | 5.7% (inactive)
CC(C)COC(=O)c1ccc(O)cc1 | 4.26% (inactive)
C/C(C=O)=C\c1ccccc1 | 3.76% (inactive)
CCCCCCCCCCCSCC(=O)O | 2.19% (inactive)
CC1CCC(C(C)CS)CC1S (stereo not given) | 4.82% (inactive)
Cc1c(C2(c3cc(Br)c(O)c(Br)c3C)OS(=O)(=O)c3ccccc32)cc(Br)c(O)c1Br | -13.2% (inactive)
O=C1CC[C@@H](C(=O)O)N1 | 0.21% (inactive)
CC(C)C(=O)OCCOc1ccccc1 | 3.1% (inactive)

SMILES | activation
ClC1=C(Cl)C1(Cl)Cl | 0.376% [at 95.3 µM] (inactive)
CC(=O)N[C@@H](Cc1ccc(O)cc1)C(=O)O | 1.51% (inactive)
CC(C)(C(=O)c1cccnc1)c1cccnc1 | -1.14% [at 39.1 µM] (inactive)
Cc1cccc(C)c1NC(=O)c1cc(S(N)(=O)=O)c(Cl)cc1O | 0.799% (inactive)
O=C(CCS)OCC(COC(=O)CCS)(COC(=O)CCS)COC(=O)CCS | -8.11% (inactive)
COc1ccc(C(=O)NCc2ccc(OCCN(C)C)cc2)cc1OC | 2.09% (inactive)
CC(C(=O)O)c1ccc(C(=O)c2cccs2)cc1 (stereo not given) | 0.846% [at 39.1 µM] (inactive)
O=c1[nH]c2cc(C(F)(F)F)c(N3CCOCC3)cc2n(CP(=O)(O)O)c1=O | 1.31% (inactive)
C1=CCC2CC=CC2C1 (stereo not given) | 0.845% (inactive)
CC(=O)C(C)=O | 4.23% [at 95.3 µM] (inactive)
N[C@@H](Cc1cc(I)c(O)c(I)c1)C(=O)O | -2.47% (inactive)
Cc1cccc2sc(N)nc12 | 4.8% [at 95.3 µM] (inactive)
CCCCCCCC(=O)Oc1c(Br)cc(C#N)cc1Br | -10.8% (inactive)
COc1ccc(N)c([N+](=O)[O-])c1 | 3.98% (inactive)
CC(C)c1ccc(C(=O)N=C(N)N)cc1S(C)(=O)=O | 0.523% (inactive)
Nc1ccc(NC(=O)c2ccc(N)cc2)cc1 | 8.16% (inactive)
COC(OC)OC | 0.348% (inactive)
CCC1CCC(CCC(=O)O)C1 (stereo not given) | 2.35% [at 95.3 µM] (inactive)
COc1cc(NC(C)CCCN)c2ncccc2c1 (stereo not given) | -6.77% [at 39.1 µM] (inactive)
COC(=O)C1=C(C)NC(C)=C(C(=O)OC(C)(C)CN(C)CCC(c2ccccc2)c2ccccc2)C1c1cccc([N+](=O)[O-])c1 (stereo not given) | -9.59% (inactive)
